Data taken from PubChem BioAssay (Tox21).
Unmarked numbers belong to inactive results. Records with an inconclusive call do not appear. Where a call stands in place of a potency, no number is given. Active and inactive are the calls of the source. Unless noted, calls come from the whole dose curve.

How the values were obtained:
[1] = target: Gonadotropin-releasing hormone receptor (Homo sapiens) (UniProt P30968); test: Human gonadotropin-releasing hormone receptor (GnRHR) small molecule agonists, calcium flux assay in GnRHR-HEK293 cells (AID 1920063); note: nearly all actives have a fitted effect of over 35% in size
In short: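 Stable human GnRHR HEK293 line. 18 h plating, then calcium dye for 1 h at 37 C. Agonist-mode compound addition from DMSO stocks; fluorescence monitored 3 min.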

[2] = G protein-coupled receptor (GPCR) small molecule agonists, calcium flux assay: HEK293 wild type cell line counter screen (AID 1920065)
In short: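 Following 18 h incubation at 37 C/5% CO2, plates got calcium dye for 1 h; compounds, ATP or DMSO were then pinned in and fluorescence followed kinetically (480/540 nm).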

[3] = p53 small molecule agonists, cell-based qHTS assay with human liver microsomes (AID 1963577);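 note: p53 response element beta-lactamase reporter cells with liver microsomes plus NADPH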
In short: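 16 h, 37 C exposure of p53RE-bla cells to compounds with human liver microsomes and NADPH (0.5 mg/mL final each); detection via LiveBLAzer mixture, 2 h dark at room temperature.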

[4] = p53 small molecule agonists, cell-based qHTS assay with rat liver microsomes (AID 1963578)
In short: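 With rat liver microsomes and NADPH present (0.5 mg/mL final each), p53RE-bla cells are treated with compound for 16 h at 37 C. LiveBLAzer detection mixture is then applied for 2 h at room temperature in the dark.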

[5] = p53 small molecule agonists, cell-based qHTS assay with human liver microsomes: qHTS cell viability counter screen (AID 1963579); note: nearly all actives have a fitted effect of over 45% in size
In short: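 In this multiplexed counter screen, the reporter plates were subsequently treated with CellTiter-Glo so that cell viability, reflected by luminescence, could be recorded for p53RE-bla cells dosed 16 h with compounds under microsomal activation (HLM and NADPH).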

[6] = p53 small molecule agonists, cell-based qHTS assay with rat liver microsomes: qHTS cell viability counter screen (AID 1963580); note: nearly all actives have a fitted effect of over 45% in size
In short: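 After the beta-lactamase ratio was read, CellTiter-Glo was added to the same wells and luminescence measured at 30 min; cells had been treated 16 h at 37 C with compounds, rat liver microsomes and NADPH (0.5 mg/mL final each).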

[7] = p53 small molecule agonists, cell-based qHTS assay: qHTS cell viability counter screen (AID 1963581); note: nearly all actives have a fitted effect of over 45% in size
In short: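 qHTS counter screen: 16 h compound exposure at 37 C of p53RE-bla HCT-116 cells (4,000 per well, seeded 5 h prior), cell viability by ATP luminescence.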

[8] = p53 small molecule agonists, cell-based qHTS assay (AID 1963582; active = well fitted activation curve with a large enough effect in the signal ratio in the repeat runs, not every such curve was filed as active; the % refers to the signal ratio)
In short: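 Measured: fluorescence from cleaved LiveBLAzer substrate. System: p53RE-bla cells, 16 h compound treatment at 37 C, 2 h substrate step at room temperature.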

[9] = target: 5-hydroxytryptamine receptor 2A (Homo sapiens) (UniProt P28223); test: 5-hydroxytryptamine receptor 2A (HTR2A) small molecule agonists, cell-based qHTS assay (AID 1963587); note: nearly all actives have a fitted effect of over 30% in size; note: potency is the fitted concentration of half-maximal effect
In short: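 CHO cells stably expressing human HTR2A, plated 18 h, loaded with calcium dye 1 h at 37 C. Agonist mode: compounds added and intracellular calcium fluorescence recorded kinetically for 2 min at 1 sec intervals.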

[10] = target: Muscarinic acetylcholine receptor M1 (Homo sapiens) (UniProt P11229); test: Cholinergic receptor muscarinic 1 (CHRM1) small molecule agonists, cell-based qHTS assay (AID 1963589); note: nearly all actives have a fitted effect of over 35% in size
In short: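 Kinetic fluorescence (1 s intervals) of calcium-sensitive dye in human M1 CHO cells after compound addition; cells pre-incubated 18 h at 37 C/5% CO2 and dye-loaded 1 h.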

[11] = cAMP Responsive Elements (CRE) small molecule antagonists, cell-based qHTS assay (AID 1963591; active = well fitted inhibition curve with a large enough effect in the signal ratio in the repeat runs, not every such curve was filed as active; the % refers to the signal ratio)
In short: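 Reporter line CRE-bla HEK 293T in dialyzed-FBS DMEM; cells preincubated 18 h, treated 3 h with compound plus NKH477 (0.25 uM final); LiveBLAzer FRET, 2 h RT.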

[12] = target: Beta-2 adrenergic receptor (Homo sapiens) (UniProt P07550); test: Adrenergic beta2 receptor (ADRB2) small molecule antagonists, cell-based qHTS assay (AID 1963592); note: series mostly up to about 92 µM; nearly all actives have a fitted effect of over 50% in size
In short: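 Assay format: CHO-ADRB2 cells, 18-20hr seeding at 37C/5% CO2, then compound plus 1nM isoproterenol agonist mix for 0.5hr RT. Homogeneous time-resolved fluorescence cAMP detection after 1hr, expressed as 665/615 nm ratio.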

[13] = target: KiSS-1 receptor (Homo sapiens) (UniProt Q969F8); test: Human kisspeptin (KISS1R) small molecule agonists, calcium flux assay in KISS1R-HEK293 cells (AID 1920064; active = well fitted activation curve with a large enough effect in the repeat runs)
In short: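 After overnight (18 h) culture at 37 C/5% CO2, human KISS1R-HEK293 cells received calcium dye for 1 h, then test compound; emission at 540 nm (excitation 480 nm) was tracked for 3 min.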

[14] = target: 5-hydroxytryptamine receptor 2A (Homo sapiens) (UniProt P28223); test: 5-hydroxytryptamine receptor 2A (HTR2A) small molecule antagonists, cell-based qHTS assay (AID 1963586); note: nearly all actives have a fitted effect of over 45% in size; note: potency is the fitted concentration of half-maximal effect
In short: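 CHO cells stably expressing human HTR2A were plated for 18 h at 37 C, then loaded with calcium dye for 1 h. Compounds were preincubated 5 min at room temperature before DOI (4 nM solution) was added. Kinetic fluorescence was read for 3 min.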

[15] = target: Muscarinic acetylcholine receptor M1 (Homo sapiens) (UniProt P11229); test: Cholinergic receptor muscarinic 1 (CHRM1) small molecule antagonists, cell-based qHTS assay (AID 1963588); note: nearly all actives have a fitted effect of over 40% in size
In short: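 Compounds were tested at 15 concentrations in three independent runs. Dye-loaded CHRM1-CHO cells were exposed 5 min at room temperature before stimulation by acetylcholine added at 50nM. Intracellular calcium was read kinetically on FDSS for 3 min.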

[16] = target: D(2) dopamine receptor (Homo sapiens) (UniProt P14416); test: Dopamine D2 receptor (DRD2) small molecule agonists, cell-based qHTS assay (AID 1963594); note: nearly all actives have a fitted effect of over 35% in size
In short: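 HEK293 cells stably expressing human DRD2, pre-treated with PDE inhibitor Ro20-1724 (0.1 mM final) and compound 10 min at room temperature, then stimulated with NKH477 (200nM […]) for 30 min. cAMP read by HTRF (665/620 nm).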

[17] = cAMP Responsive Elements (CRE) small molecule agonists, cell-based qHTS assay (AID 1963590)
In short: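 Test agents in DMSO were incubated 3 h at 37 C/5% CO2 with CRE-bla HEK 293T cells seeded 18 h earlier; LiveBLAzer B/G FRET substrate was added and read after 2 h at room temperature.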

[18] = target: Beta-2 adrenergic receptor (Homo sapiens) (UniProt P07550); test: Adrenergic beta2 receptor (ADRB2) small molecule agonists, cell-based qHTS assay (AID 1963593);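 note: CHO cells stably overexpressing human ADRB2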
In short: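 CHO cells stably over-expressing ADRB2 were plated overnight at 37C, then dosed with compounds plus a stimulation mix containing 100uM IBMX and 25uM Ro-20-1724 for 0.5hr at room temperature. cAMP was measured by HTRF competition, 1hr.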

[19] = target: D(2) dopamine receptor (Homo sapiens) (UniProt P14416); test: Dopamine D2 receptor (DRD2) small molecule antagonists, cell-based qHTS assay (AID 1963595; active = well fitted inhibition curve with a large enough effect in the signal ratio in the repeat runs, with a control signal flat; the % refers to the signal ratio)
In short: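 Cells were plated and grown for 24 h at 37 °C. Ro20-1724 (0.1 mM final) went in first, then compound for 10 min. NKH477 (200 nM) with quinpirole (12 nM) followed for 30 min at RT, then HTRF detection reagents for 1 h.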

Chain of KiSS-1 receptor (Homo sapiens) (Q969F8 whole entry, looked up): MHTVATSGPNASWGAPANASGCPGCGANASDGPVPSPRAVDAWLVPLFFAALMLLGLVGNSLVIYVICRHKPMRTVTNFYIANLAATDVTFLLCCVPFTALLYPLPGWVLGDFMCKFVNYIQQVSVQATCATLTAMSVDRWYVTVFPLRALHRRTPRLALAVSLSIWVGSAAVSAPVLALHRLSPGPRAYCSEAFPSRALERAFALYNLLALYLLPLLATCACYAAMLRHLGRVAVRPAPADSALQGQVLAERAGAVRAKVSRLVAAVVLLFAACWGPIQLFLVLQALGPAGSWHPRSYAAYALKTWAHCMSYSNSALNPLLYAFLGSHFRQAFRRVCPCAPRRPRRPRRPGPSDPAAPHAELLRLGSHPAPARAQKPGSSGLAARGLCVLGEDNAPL
Chain of Gonadotropin-releasing hormone receptor (Homo sapiens) (P30968 whole entry, looked up): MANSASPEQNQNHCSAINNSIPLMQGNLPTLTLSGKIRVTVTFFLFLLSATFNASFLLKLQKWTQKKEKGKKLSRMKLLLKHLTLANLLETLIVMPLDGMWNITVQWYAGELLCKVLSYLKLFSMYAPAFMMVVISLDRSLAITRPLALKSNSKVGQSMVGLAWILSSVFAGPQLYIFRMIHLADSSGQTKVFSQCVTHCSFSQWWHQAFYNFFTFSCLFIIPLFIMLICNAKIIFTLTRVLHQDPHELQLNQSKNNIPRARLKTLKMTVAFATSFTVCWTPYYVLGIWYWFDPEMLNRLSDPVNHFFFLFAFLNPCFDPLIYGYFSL
Chain of Muscarinic acetylcholine receptor M1 (Homo sapiens) (P11229 whole entry, looked up): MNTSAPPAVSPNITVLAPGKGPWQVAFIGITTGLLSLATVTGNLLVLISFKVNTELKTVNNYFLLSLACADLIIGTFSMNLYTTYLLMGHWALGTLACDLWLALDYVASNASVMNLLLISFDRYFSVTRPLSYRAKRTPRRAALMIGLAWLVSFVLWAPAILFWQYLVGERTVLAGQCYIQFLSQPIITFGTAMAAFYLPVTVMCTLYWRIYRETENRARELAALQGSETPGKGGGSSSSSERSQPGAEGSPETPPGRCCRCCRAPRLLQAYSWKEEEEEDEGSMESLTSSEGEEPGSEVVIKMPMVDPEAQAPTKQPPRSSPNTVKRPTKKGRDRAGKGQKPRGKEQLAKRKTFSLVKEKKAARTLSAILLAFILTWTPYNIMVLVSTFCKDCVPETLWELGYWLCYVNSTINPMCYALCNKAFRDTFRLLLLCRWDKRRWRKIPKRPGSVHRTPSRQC
Chain of 5-hydroxytryptamine receptor 2A (Homo sapiens) (P28223 whole entry, looked up): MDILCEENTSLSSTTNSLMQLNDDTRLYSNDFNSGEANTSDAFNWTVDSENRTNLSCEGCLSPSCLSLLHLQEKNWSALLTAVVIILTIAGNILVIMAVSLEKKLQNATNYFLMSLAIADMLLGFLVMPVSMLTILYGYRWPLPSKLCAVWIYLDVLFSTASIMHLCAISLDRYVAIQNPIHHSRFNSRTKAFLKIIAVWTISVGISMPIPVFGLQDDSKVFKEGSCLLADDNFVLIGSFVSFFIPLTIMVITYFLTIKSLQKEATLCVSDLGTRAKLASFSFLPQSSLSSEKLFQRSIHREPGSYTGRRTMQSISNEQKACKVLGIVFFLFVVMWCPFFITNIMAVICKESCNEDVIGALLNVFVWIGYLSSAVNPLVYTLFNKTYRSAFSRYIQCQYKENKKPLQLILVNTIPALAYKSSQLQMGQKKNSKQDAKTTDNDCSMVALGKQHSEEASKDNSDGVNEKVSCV
Chain of D(2) dopamine receptor (Homo sapiens) (P14416 whole entry, looked up): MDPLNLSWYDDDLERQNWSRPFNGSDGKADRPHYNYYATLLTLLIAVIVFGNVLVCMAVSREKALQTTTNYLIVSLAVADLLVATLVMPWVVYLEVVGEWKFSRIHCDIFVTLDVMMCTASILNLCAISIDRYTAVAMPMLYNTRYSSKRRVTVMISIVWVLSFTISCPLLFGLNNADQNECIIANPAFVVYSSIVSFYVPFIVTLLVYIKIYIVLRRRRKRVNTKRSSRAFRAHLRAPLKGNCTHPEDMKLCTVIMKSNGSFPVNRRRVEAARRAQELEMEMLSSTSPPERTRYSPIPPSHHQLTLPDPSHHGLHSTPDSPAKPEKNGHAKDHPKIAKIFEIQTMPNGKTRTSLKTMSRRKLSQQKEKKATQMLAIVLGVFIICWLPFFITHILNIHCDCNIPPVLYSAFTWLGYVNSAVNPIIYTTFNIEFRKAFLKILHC
Chain of Beta-2 adrenergic receptor (Homo sapiens) (P07550 whole entry, looked up): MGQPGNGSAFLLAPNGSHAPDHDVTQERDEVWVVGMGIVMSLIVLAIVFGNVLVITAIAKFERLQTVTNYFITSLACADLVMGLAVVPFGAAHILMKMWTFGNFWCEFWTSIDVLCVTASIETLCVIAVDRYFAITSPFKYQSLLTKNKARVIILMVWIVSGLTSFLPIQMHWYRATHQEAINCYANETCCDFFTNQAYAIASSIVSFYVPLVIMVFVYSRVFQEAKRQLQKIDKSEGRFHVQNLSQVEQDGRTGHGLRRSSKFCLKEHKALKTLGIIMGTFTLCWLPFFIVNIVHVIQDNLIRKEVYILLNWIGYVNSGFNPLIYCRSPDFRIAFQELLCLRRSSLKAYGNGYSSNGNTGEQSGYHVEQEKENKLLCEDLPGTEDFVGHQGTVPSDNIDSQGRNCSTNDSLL

Structure (SMILES) | Potency [1] | Potency [2] | Potency [3] | Potency [4] | Potency [5] | Potency [6] | Potency [7] | Potency [8] | Potency [9] | Potency [10] | Potency [11] | Potency [12] | Potency [13] | Potency [14] | Potency [15] | Potency [16] | Potency [17] | Potency [18] | Potency [19]
COc1ccc2c(C(=O)c3ccc(Cl)cc3)c(C)n(CC(=O)O)c2c1 | inactive | inactive | inactive | inactive | inactive | inactive | inactive | inactive | inactive | inactive | inactive | inactive |  |  |  |  |  |  | 
CCCC(Cn1cncn1)c1ccc(Cl)cc1Cl (stereo not drawn) |  | inactive | inactive | inactive | inactive | inactive | inactive | inactive |  | inactive |  | inactive | inactive | inactive | inactive | inactive |  |  | 
C[C@@H]1CC[C@H]2[C@@H](C)C(=O)O[C@@H]3O[C@@]4(C)CC[C@@H]1[C@]32OO4 | inactive | inactive | inactive | inactive | inactive | inactive | inactive | inactive |  |  | inactive | inactive |  |  |  | inactive | inactive | inactive | inactive
CCC(=O)c1ccc(Cl)cc1 | inactive | inactive |  |  | inactive | inactive | inactive |  | inactive | inactive | inactive | inactive |  |  | inactive | inactive | inactive |  | inactive
CCOP(=S)(OCC)OC(Cl)C(Cl)(Cl)Cl (stereo not drawn) | inactive | inactive |  |  | inactive | inactive | inactive | inactive |  |  | inactive | inactive |  | inactive | inactive | inactive | inactive |  | inactive
CC(=O)[O-].CC(=O)[O-].O.O.[Cd+2] |  | inactive |  |  | inactive |  |  |  | 27200 nM (active) |  |  | inactive | inactive | inactive |  | inactive | inactive | inactive | inactive
CCN(CC)CCc1c[nH]c2ccccc12 |  | inactive | inactive | inactive | inactive | inactive |  | inactive | 9.1 nM (active) | inactive | inactive | inactive | inactive | 22.1 nM (active) | inactive | inactive | inactive | inactive | inactive
Oc1cc(Cl)cc(Cl)c1 | inactive |  | inactive | inactive | inactive | inactive | inactive |  | inactive |  | inactive | inactive |  | inactive | inactive | inactive |  |  | inactive
FC(F)(F)c1cccc(C2=CCN(CCc3ccc4ccccc4c3)CC2)c1 | inactive | inactive | inactive | inactive | inactive | inactive | inactive | inactive | inactive |  |  | inactive |  | inactive |  | inactive | inactive |  | 
